An excerpt weighted towards active compounds, which were near 17% of everything screened.
DT40 TDP1 no CPT: qHTS for Inhibitors of human tyrosyl-DNA phosphodiesterase 1 (TDP1): qHTS in cells in absence of CPT; DT40 Tdp1-/- hTDP1 cells, no CPT, ATP luminescence, 48 h; Potency, µM (series often up to 46.2 µM), for the others: top-dose activity change, negative = growth inhibition, actives largely listed as inhibitors; actives 15% (n = 420,000); AID 686978, 2013; also: % is scaled to controls: 0 for no effect and ±100 for the full control effect; nearly all actives have a fitted effect of over 55% in size
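Stably hTDP1-transfected Tdp1-null chicken DT40 cells were treated with library compounds minus camptothecin and grown for at least 48 hr at 37 °C, after which cellular ATP was quantified by luminescence.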
HepG2 tox: counter-screen for TGF-b inhibitors: cytotoxicity in HepG2 cells. HepG2 CAGA-GFP viability, ATP luminescence, 18 h. Potency, µM (highest dose often 46.1 µM), without a hit: top-dose activity change, negative = cytotoxicity, hits mostly cytotoxic. actives 0.76% (n = 410,000). AID 588856
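CellTiter-Glo luminescence gave cytotoxicity after 18 hours at 37 degrees C. The cells were HepG2 CAGA-GFP in 1% FBS DMEM, stimulated with 500 pg/mL TGF-beta after compound addition. %Activity was normalised to no-cell wells (complete cell-killing) and DMSO (no toxicity), and curves were fitted and classified.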
ATXN2 expr inh: reduces ATXN2 reporter expression in HEK-293 cells. Potency, µM (highest dose often 57 µM), inactives show top-dose activity change, negative = inhibition, hits mostly inhibitors. AID 1745845. HEK-293 ATXN2-luciferase reporter, luminescence, 24 h. actives 0.72% (n = 360,000); also: % is scaled to controls: 0 for no effect and ±100 for the full control effect; nearly all actives have a fitted effect of over 55% in size
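qHTS (up to 57 uM final) was run with 24 h compound exposure of reporter cells at 37 °C. Each well was multiplexed: SteadyGlo luminescence measured ATXN2-luciferase expression after a fluorogenic Gly-Phe-AFC viability readout (25 uM final).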
TGFb inhibitor: TGF-b pathway inhibition; HepG2 CAGA-GFP TGF-b/SMAD3 reporter, GFP fluorescence, 18 h; TGF-beta stimulated, 500 pg/mL final; Potency, µM (highest dose often 46.1 µM), without a hit: at the top dose activity, negative = inhibition, usual class: inhibitors; actives 1.2% (n = 410,000); also: % is scaled to controls: 0 for no effect and ±100 for the full control effect; nearly all actives have a fitted effect of over 65% in size
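Read-out: total well GFP (ex488/em500-530) summed from mean per-cell fluorescence. Cells: HEPG2 CAGA-GFP, 1% FBS DMEM, 18 h at 37 degrees C with 500 pg/mL final TGF-beta. Unstimulated wells served as the full-inhibition control; stimulated DMSO wells = 0%.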
ATXN viability: viability counter-screen for ATXN expression inhibitors; S2 cells (HEK-293 line with an ATXN2-luciferase reporter) viability, CellTiter-Fluor protease fluorescence, 24 h; Potency, µM (titrated, usually from 56.7 µM), hits mostly cytotoxic; actives 0.49% (n = 400,000); also: nearly all actives have a fitted effect of over 40% in size
TDP1 cell CPT: growth inhibition of DT40 Tdp1-/-;hTDP1 cells with camptothecin (screen for TDP1 inhibitors); Potency, µM (doses to about 46.2 µM), inactives show at the top dose activity change, negative = growth inhibition, most hits filed as inhibitors; chicken DT40 Tdp1-/-;hTDP1 cells + 20 nM CPT, ATP luminescence, 48 h; actives 12% (n = 420,000); AID 686979; also: % is scaled to controls: 0 for no effect and ±100 for the full control effect; nearly all actives have a fitted effect of over 55% in size
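Chicken DT40 Tdp1-/- cells complemented with human TDP1, 400 cells/well, exposed to compounds plus 20 nM camptothecin for at least 48 h at 37 C; viability read as ATP content by CellTiter-Glo luminescence.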
Numbers without * were called inactive; i = inactive; ? = inconclusive; nt = no result given; [ ] = remark or other dose. Calls follow the shape of the dose curve; as a rule, active = well fitted curve in the direction sought with a large enough effect; inconclusive = small, poorly fitted or top-dose-only effect, or another doubt; inactive = no such curve, though single readings can be large; an effect the other way counts as inactive or inconclusive. Potency is read from the fitted curve at half-maximal effect.

SMILES | DT40 TDP1 no CPT | HepG2 tox | ATXN2 expr inh | TGFb inhibitor | ATXN viability | TDP1 cell CPT
CCOc1ccc(C2=Nc3ccccc3C(c3ccc(N4CCOCC4)cc3)=NN2)cc1 | 13µM* | -13% | 42% | 29% | ? | 23µM*
O=C(N/N=C/c1ccc(F)cc1)c1cc(-c2ccco2)nc2ccccc12 | 13µM* | -18% | -7% | ? | ? | 12µM*
COc1cccc(CNCCO)c1OCc1ccccc1Cl | -3% | -29% | -13% | 10% | ? | 5%
Cc1cccc(N2C(=O)C(CC(=O)Nc3ccccc3)N(C3CCCCC3)C2=O)c1 (configuration not stated) | ? | -5% | 1% | -10% | ? | -21%
Cc1nc2cnc(N(C)C)nc2n(C2CC2)c1=O | 1% | nt | nt | nt | nt | -12%
COc1ccc(C(=O)C(=O)N2CCC(Cc3ccccc3)CC2)cc1OC | 21µM* | nt | nt | nt | nt | ?
CCCc1n(CC)c2ccccc2[n+]1CC(O)COC1CCCCC1 (configuration not stated) | 4.1µM* | -1% | -31%[11.3 µM] | 11% | ? | 5.2µM*
COc1ccc(-c2ccc3c(c2)O[C@H](CN(C)C(=O)Nc2ccccc2F)[C@@H](C)CN([C@H](C)CO)S3(=O)=O)cc1 | 16µM* | -33% | -37% | 0% | i | 23µM*
CCC(C)(C)NC(=O)C(c1sccc1C)N(Cc1ccco1)C(=O)c1csnn1 (configuration not stated) | 16µM* | 6% | 3% | 1% | ? | 16µM*
N#Cc1ccc(C(=O)N2CCCC(c3cc(C(=O)NCc4cccnc4)no3)C2)cc1 (configuration not stated) | ? | -12% | 1% | 8% | i | ?
Cc1ccc(C(=O)NNC(=S)NCC2CCCO2)cc1[N+](=O)[O-] (configuration not stated) | ? | 22% | 1% | 11% | i | ?
CN(C(=O)c1ccccc1Cl)C1CCCCC1 | -18% | 0% | 9% | 17% | i | -7%
CC(C)OCCCNC(=O)C(NC(=O)c1ccc(Cl)cc1)C(C)C (configuration not stated) | -2% | 3% | -15% | -5% | i | 11%
CCN(Cc1ccccc1)S(=O)(=O)c1ccc(C(=O)N(CCCN(C)C)c2nc3c(C)c(C)ccc3s2)cc1 | 16µM* | -102% | 0% | ? | ? | ?
NCCNC[C@@H]1COC2(CCCCCCCCCCC2)O1 | 23µM* | -67% | 0% | ? | i | ?
CC(Sc1nnnn1C1CCCC1)C(=O)Nc1cccc(S(=O)(=O)N2CCOCC2)c1 (configuration not stated) | ? | 1% | -18% | ? | i | ?
O=C(CCN1CCN(c2ccc([N+](=O)[O-])cc2)CC1)c1ccc(Cl)cc1 | 4.6µM* | -179% | -12% | ? | ? | 3.7µM*
NC(=O)c1nsc(C(=O)N(c2ccccc2)C(C(=O)NCC2CCCO2)c2ccc(F)cc2)c1N (configuration not stated) | ? | -31% | -14% | -1% | i | ?
COc1ccccc1C1c2[nH]c3ccccc3c2C[C@H]2C(=O)N(C3CCN(Cc4ccccc4)CC3)CC(=O)N12 (some centres not stated) | 9.2µM* | -43% | -24% | 11µM* | ? | ?
Cc1cccc(NC(=O)Cn2c(=O)n(CCCCCC(=O)NCc3ccccc3)c(=O)c3sccc32)c1 | ? | -47% | ? | ? | 22µM* | ?
COc1ccccc1C(=O)O/N=C1/CCCc2c1ccc(OC)c2[N+](=O)[O-] | ? | 2% | -11% | 7% | i | -25%
Cc1ccc(Cn2nnc3c(=O)[nH]c(C4CCCN(C(=O)Nc5ccc(F)cc5)C4)nc32)cc1 (configuration not stated) | 18µM* | -3% | -11% | 25% | i | ?
COC(=O)c1cc(CNC(=O)c2ccccc2F)cc(NC(=O)c2ccccc2OC)c1 | 23µM* | nt | nt | nt | ? | -17%[9.04 µM]
O=S(=O)(NCc1ccccc1)c1cccs1 | -43% | -28% | -9% | -1% | ? | 0.082µM*
O=C(N/N=C/c1cc([N+](=O)[O-])ccc1Cl)c1cc(-c2ccccc2)nc2ccccc12 | ? | -5% | -4% | 4% | i | ?
SMILES | DT40 TDP1 no CPT | HepG2 tox | ATXN2 expr inh | TGFb inhibitor | ATXN viability | TDP1 cell CPT
O=C(NN1C(=O)c2ccccc2NC1c1ccc([N+](=O)[O-])o1)c1ccccc1 (configuration not stated) | 16µM* | -30% | -1% | ? | i | ?
c1ccc(CN2CCN(c3nc(NCc4ccco4)c4ccccc4n3)CC2)cc1 | 23µM* | -38% | ? | ? | i | ?
CC1C(c2ccccc2)OCCN1C=NC#N (configuration not stated) | -2% | 2% | nt | 5% | i | 6%
Cc1cccc(NC(c2cccc(Cl)c2)c2ccc3cccnc3c2O)n1 (configuration not stated) | 5.2µM* | -6% | nt | ? | nt | 5.2µM*
O=C(c1cc(Br)ccc1O)N1CCN(S(=O)(=O)Cc2ccccc2)CC1 | 12µM* | -22% | -9% | ? | nt | ?
COc1ccc(CNn2c(-c3ccccc3F)nc3ccccc3c2=O)cc1OC | 18µM* | -12% | -32% | -9% | i | ?
Cc1nc(-n2[nH]c3c(c2=O)CCCC3)[nH]c(=O)c1Cc1ccccc1 | 3.3µM* | -13% | 8.9µM* | -21% | 18µM* | 2.9µM*
CCCCCCCCN1C(=O)[C@H](CC(=O)NCCCC)C[C@@]2(C(=O)OC)CCCCC=C12 | 12µM* | nt | -15% | nt | 28µM* | 16µM*
COc1ccc2c(c1)C(C)=CC(C)(C)N2S(=O)(=O)c1ccc(NC(C)=O)cc1 | 2.3µM* | -15% | -11% | ? | i | 5.8µM*
Cc1ccc(-c2nc3sccn3c2Nc2ccccc2C)cc1 | 23µM* | -24% | 5% | ? | ? | ?
O=C(Cn1nnc2sc3c(c2c1=O)CCCC3)Nc1ccc(F)c(Cl)c1 | -17% | -33% | 14% | ? | i | ?
Cc1ccc(C(=O)NC(C)c2ccc3c(c2)OCO3)s1 (configuration not stated) | 16µM* | 8% | nt | -4% | i | 13µM*
CCc1ccc(Nc2n[n+](-c3ccccc3)c(-c3c(Cl)cccc3Cl)s2)cc1 | 15µM* | -108% | 10µM* | 7.1µM* | 10µM* | 23µM*
O=S(=O)(Nc1ccc(S(=O)(=O)N2CCCCC2)cc1)c1cccs1 | 1% | -1% | 4% | -9% | i | 7%
CN(C)C(=O)c1cccc(-c2cnc3c(NC=O)cc(-c4cc(F)c(F)c(F)c4)cn23)c1 | ? | -8% | ? | -24% | ? | ?
CC(C)CN(C(=O)CSc1nnc(-c2ccco2)o1)c1c(N)n(Cc2ccccc2)c(=O)[nH]c1=O | 0% | 1% | -8% | 0% | i | -2%

Screening data (PubChem BioAssay)
